The list is not random: actives were taken first. Their share in the collection is about 19%.
Pf growth 48h: Primary qHTS for delayed death inhibitors of the malarial parasite plastid, 48 hour incubation; P. falciparum luciferase growth in erythrocytes, 48 h; Potency, µM (highest dose often 28.7 µM), usual class: inhibitors; 5.9% of 310,000 active; AID 504832, 2011
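Here the parasites carry a stable luciferase gene and grow inside erythrocytes in Albumax-based RPMI medium with compound for one erythrocytic cycle. Activity is scored as loss of luminescent signal.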
MARV entry inh: qHTS for inhibitors of binding or entry into cells for Marburg Virus; Potency, µM (series often up to 37.8 µM), most hits filed as inhibitors; AID 540276, 2011; Marburg virus pseudotyped entry inhibition, cell reporter; 1.8% of 300,000 active; calls by dose curve; tested in HEK293 cells
Pf growth 96h: Primary qHTS for delayed death inhibitors of the malarial parasite plastid, 96 hour incubation. P. falciparum luciferase reporter growth, 96 h. Potency, µM (doses to about 28.7 µM), most hits filed as inhibitors. 6.9% of 320,000 active. AID 504834, 2011
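Two-generation exposure (96 h) targets delayed-death phenotype. Reporter parasites carrying integrated firefly luciferase, in red cells at 2% hematocrit and 0.05% parasitemia final, kept at 37 C, 5% CO2; luminescence loss indicates inhibition.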
LASV entry inh: qHTS for Inhibitors of binding or entry into cells for Lassa Virus. Lassa virus pseudotype entry inhibition, cell reporter. Potency, µM (highest dose often 37.9 µM), usual class: inhibitors. 1.2% of 300,000 active; calls by dose curve; tested in HEK293 cells; further: nearly all actives have a fitted effect of over 50% in size
Cycloheximide cs: Cycloheximide Counterscreen for Small Molecule Inhibitors of Shiga Toxin. 12% of 300,000 active. AID 2314, 2010. cell reporter, cycloheximide protein synthesis inhibition counterscreen. max response, %; in the data active means max response mostly above about 13%, no sharp cut-off; inactive means mostly below about 14%; further: read at 38.3 µM for the half of the compounds with a filed dose
Shiga toxin inh: A qHTS for Small Molecule Inhibitors of Shiga Toxin; AID 2315, 2010; 9.2% of 290,000 active; Vero cells, Shiga toxin protein synthesis inhibition reporter; inhibition, % at 38.7 µM; in the data active means inhibition mostly above about 28%, no sharp cut-off; inactive means mostly below about 43%
Large screens that a line does not name were inactive. Unless noted, the call rests on the fitted dose curve; in most records, active means well fitted inhibition curve with a large enough effect; inconclusive means small, poorly fitted or top-dose-only effect, or another doubt; inactive means no such curve, though single readings can be large or run the other way.

CCc1ccc(N2CC(C(=O)N3CCCC3)CC2=O)cc1 (stereo not drawn)	Pf growth 96h inconclusive
CC1CCN(C(=O)c2[nH]cnc2C(=O)N[C@@H](C)c2ccccc2)CC1	none (no result: MARV entry inh, LASV entry inh, Cycloheximide cs, Shiga toxin inh)
O=c1[nH]c(C2CCCN(S(=O)(=O)c3cccc(F)c3)C2)nc2c1nnn2Cc1ccccc1 (stereo not drawn)	Pf growth 48h 7.4µM, Pf growth 96h inconclusive, LASV entry inh inconclusive
CCCC(=O)Nc1ccc2c(c1)C(=O)N(CCC(=O)O)C2=O	none
COCC1CCCN(C(=O)c2cc(COc3cccc4cccnc34)on2)C1 (stereo not drawn)	MARV entry inh inconclusive, Pf growth 96h inconclusive
CC(=O)Nc1ccc(S(=O)(=O)Oc2ccc(C=O)cc2)cc1	MARV entry inh inconclusive, Pf growth 96h inconclusive
CCC(C)NC(=O)CN(c1ccc(Cl)c(Cl)c1)S(C)(=O)=O (stereo not drawn)	none
O=C(NCCCN1CCN(c2ccccc2F)CC1)c1ccc2nc(Cc3ccccc3)oc2c1	none (no result: Pf growth 48h, MARV entry inh, Pf growth 96h, Cycloheximide cs, Shiga toxin inh)
COc1ccc2[nH]c(=O)c(CN(C(=O)C3CCCO3)c3ccc(C)c(C)c3)cc2c1 (stereo not drawn)	Pf growth 48h inconclusive, MARV entry inh inconclusive, LASV entry inh inconclusive
Cc1ccc(-c2nnc(-c3cccc(Br)c3)o2)cc1	MARV entry inh inconclusive, Cycloheximide cs 26.1, Shiga toxin inh 41.5
Cc1ccc(S(=O)(=O)NCCc2cc3ccc(C)cc3[nH]c2=O)cc1	MARV entry inh inconclusive
Cc1c(C)n(CCc2ccccc2)c2ncnc(NN)c12	Cycloheximide cs 16.4
c1ccc(-c2cc(-c3ccc(N4CCOCC4)cc3)nc3ccccc23)cc1	Pf growth 48h inconclusive, MARV entry inh inconclusive, Pf growth 96h 13.1µM, LASV entry inh inconclusive, Cycloheximide cs 13.5
CN1CCN(C(=S)c2ccc(-c3cccc([N+](=O)[O-])c3)o2)CC1	Cycloheximide cs 51, Shiga toxin inh 102 (no result: MARV entry inh, LASV entry inh)
CCOC(=O)c1ccc(NC(=O)NCc2ccncc2)cc1	none
COc1ccc(SCC(CC(C)C)N2CCN(CCc3ccccc3)CCC2=O)cc1 (stereo not drawn)	Cycloheximide cs 55.8, Shiga toxin inh 56.9 (no result: Pf growth 48h, MARV entry inh, Pf growth 96h, LASV entry inh)
CCN1CCN(Cc2c(O)ccc3c2O/C(=C\c2ccc(C)cc2)C3=O)CC1	Pf growth 48h 5.2µM, Pf growth 96h 2.3µM (no result: MARV entry inh, LASV entry inh)
COCCn1c(C)c(C)c2c(NCCc3ccccc3)ncnc21	Cycloheximide cs 25.0, Shiga toxin inh 67.4 (no result: MARV entry inh, LASV entry inh)
Cc1ccc2cc(CCNC(=O)CCCc3ccccc3)c(=O)[nH]c2c1	Pf growth 96h inconclusive (no result: MARV entry inh, LASV entry inh)
C=CCNC(=O)COC(=O)CCC(=O)c1cccs1	MARV entry inh inconclusive
COc1cc(C(=O)NCc2nnc(SCC(=O)Nc3nc4ccccc4s3)o2)cc(OC)c1OC	Pf growth 96h inconclusive, Cycloheximide cs 14, Shiga toxin inh 46
COC(=O)C1=C(N)OC2=C(C(=O)CC(C)(C)C2)C1c1cccnc1 (stereo not drawn)	MARV entry inh inconclusive (no result: Pf growth 96h)
CC(C)(C)c1ccc(OCC(=O)N(c2ccccn2)C2CCCCC2)cc1	Pf growth 48h inconclusive, MARV entry inh inconclusive, Pf growth 96h inconclusive
O=C1c2cccnc2C(Nc2ccc(F)c(Cl)c2)N1Cc1cccs1 (stereo not drawn)	none (no result: MARV entry inh, LASV entry inh)
COc1ccc(N/N=C(/C)c2cnnc(-c3ccccc3)n2)cc1	Pf growth 48h inconclusive, Pf growth 96h 0.37µM
CC/C(=N/Nc1ccccc1Cl)c1cnnc(-c2ccccc2)n1	Pf growth 48h 2.3µM, Pf growth 96h 1µM
Cc1ccc(C)c(NC(=S)NC2CC3CCC(C2)N3Cc2ccco2)c1 (stereo not drawn)	Pf growth 48h inconclusive, MARV entry inh inconclusive, Pf growth 96h 12µM
C=C(CCC(=O)c1ccccc1)C(=O)c1ccccc1	MARV entry inh inconclusive, LASV entry inh inconclusive, Cycloheximide cs 17
CN(C)S(=O)(=O)c1ccc(NC(=O)Cn2c(-c3ccccc3)noc2=O)cc1	Pf growth 96h 4.7µM (no result: Pf growth 48h)
C/C(=N\NC(=O)c1ccccc1F)c1ccc2c(c1)Nc1ccccc1S2	MARV entry inh inconclusive, Pf growth 96h inconclusive, LASV entry inh inconclusive, Cycloheximide cs 34, Shiga toxin inh 65
CCCCCCC(=O)N(O)C1CC(=O)N(c2ccc(C)cc2)C1=O (stereo not drawn)	MARV entry inh inconclusive, Pf growth 96h inconclusive (no result: Pf growth 48h)
CCc1nc(-c2cc3ccc(C)cc3[nH]c2=O)no1	Pf growth 96h inconclusive, LASV entry inh inconclusive, Cycloheximide cs 17
Cn1nc(C(=O)NC2CCCC2)c2ccccc2c1=O	none (no result: MARV entry inh, LASV entry inh, Cycloheximide cs, Shiga toxin inh)

Bioassay records: PubChem BioAssay, National Center for Advancing Translational Sciences (NCATS)
